Calls of active or inactive are those of the source. Unless noted, the rule behind the calls is not given here.
Experiments:
[1] = test system: XIP peptide (Xip251-270) binding; assay: XIP fragment 251-270 binding compounds – biochemical, small-molecule microarray, fluorescence 635/667 nm, 0.1 µg/mL protein, primary screen (AID 1182); conditions: fluorescent protein binding, 635 nm, higher = more signal, called active from +8 up or from −8 down
XIP peptide (Xip251-270) = assay: compounds binding XIP fragment 251-270 – biochemical, small-molecule microarray, fluorescence 635/667 nm, 0.5 µg/mL protein, primary screen (AID 1183); conditions: fluorescence 635 nm, higher = more signal
[2] = blood-stage malaria parasite viability loss – strain 3D7, DAPI fluorescence, 100 nL, primary screen (AID 1184);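 note: parasites grown inside human red blood cells in medium with human serum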; conditions: P. falciparum 3D7 growth, 3 d, higher = more signal
[3] = biological target: Homeobox protein Hox-A13 (Mus musculus) (UniProt Q62424); assay: disruptors of Hoxa13 oligonucleotide interaction – biochemical, fluorescence polarization, labeled oligonucleotide, primary screen (AID 1185); conditions: Hoxa13:DNA binding, 15 min, higher = more signal, called active from +8 up or from −8 down
Chain of Homeobox protein Hox-A13 (Mus musculus) (Q62424 whole entry, looked up): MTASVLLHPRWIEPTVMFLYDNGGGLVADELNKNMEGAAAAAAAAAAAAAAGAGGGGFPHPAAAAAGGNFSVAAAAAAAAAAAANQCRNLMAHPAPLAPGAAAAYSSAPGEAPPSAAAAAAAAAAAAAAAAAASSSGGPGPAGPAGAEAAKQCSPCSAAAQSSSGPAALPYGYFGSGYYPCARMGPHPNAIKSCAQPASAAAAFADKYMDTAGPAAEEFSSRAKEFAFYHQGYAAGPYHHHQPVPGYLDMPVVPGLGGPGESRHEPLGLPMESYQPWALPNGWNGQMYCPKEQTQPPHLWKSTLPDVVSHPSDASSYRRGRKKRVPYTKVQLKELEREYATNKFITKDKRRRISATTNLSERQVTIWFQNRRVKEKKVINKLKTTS

[4] = blockers of DNA damage checkpoint Chk1 activation – imaging, HeLa, hydroxyurea, phospho-Chk1 antibody, percent positive cells, primary screen (AID 1186); conditions: hydroxyurea-induced phospho-Chk1 immunofluorescence imaging, higher = more signal
[5] = blockers of DNA damage checkpoint Chk1 activation – imaging, HeLa, hydroxyurea, phospho-Chk1 nuclear intensity, primary screen (AID 1187); conditions: hydroxyurea-induced phospho-Chk1 immunofluorescence imaging, higher = more signal

| Structure (SMILES) | composite z-score [1] | composite z-score (XIP peptide (Xip251-270)) | z-score [2] | z-score [3] | z-score [4] | z-score [5] |
| --- | --- | --- | --- | --- | --- | --- |
| CC1CC/C=C\[C@H]2OC34C=CCN(c5ccc6ccccc6c5)C(=O)[C@H]3N(C(CO)C(C)C)C(=O)[C@@H]4C2C(=O)O1 (some centres not stated) | 0.17 (inactive) | -0.0558 | -0.571 | -6.57 (inactive) | 0.174 (inactive) | 0.604 (inactive) |
| COCCOC(=O)N1C(=O)[C@@]2(c3cc(C#CC4(O)CCCCCC4)ccc31)[C@H](c1ccccc1OCCO)N1[C@H](c3ccccc3)[C@H](c3ccccc3)OC(=O)[C@H]1[C@@H]2C(N)=O | 0.151 (inactive) | 0.774 | -2.07 | -2.04 (inactive) | 0.141 (inactive) | -0.377 (inactive) |
| CC(C)C(O)C1C=CC2C(=O)N(C)C(=O)C2N1N(c1ccccc1)c1ccccc1 (configuration not stated) | 0.618 (inactive) | 0.123 | 0.0202 | -4.48 (inactive) | 0.307 (inactive) | 0.0802 (inactive) |
| CCOC(=O)C1=CC[C@@H](c2cc(Cl)ccc2Cl)N(S(=O)(=O)c2ccc(C)cc2)[C@H]1c1ccc(OC)cc1 | -0.244 (inactive) | -0.837 | -1.41 | -1.08 (inactive) | -0.256 (inactive) | -0.611 (inactive) |
| O=C(NC1CC1)[C@@H]1c2ccccc2C(=O)N(Cc2ccccc2)[C@H]1c1ccc(CO)cc1 | 1.38 (inactive) | 0.752 | -1.55 | -2.86 (inactive) | -0.556 (inactive) | -0.679 (inactive) |
| C=CCOC(=O)[C@H]1[C@@H]2C(=O)O[C@@H](c3ccccc3)[C@@H](c3ccccc3)N2[C@@H](c2ccc(OCCOC(=O)[C@H]3C[C@H]4C(=O)N[C@@H](CCCC[N+](C)(C)C)C(=O)N4[C@H]3c3cccc(OCCO)c3)cc2)[C@]12C(=O)Nc1ccc(I)cc12 | 0.261 (inactive) | 0.617 | -1.87 | 1.47 (inactive) | -0.714 (inactive) | -0.783 (inactive) |
| O=C1O[C@@H](c2ccccc2)[C@@H](c2ccccc2)N2[C@@H](c3ccccc3OCCO)[C@]3(C(=O)Nc4ccc(C#CC5=CCCCC5)cc43)[C@@H](C(=O)NC[C@H](O)c3ccccc3)[C@H]12 | 0.409 (inactive) | 0.0598 | -1.7 | 1.62 (inactive) | -0.336 (inactive) | -0.415 (inactive) |
| COCCCNC(=O)[C@@]1(Sc2ccc(C)cc2)CC(=O)N(C2Cc3ccccc3C2)[C@@H]1c1ccc(CO)cc1I | 0.0203 (inactive) | -0.314 | 0.701 | -2.28 (inactive) | 0.542 (inactive) | 0.94 (inactive) |
| CN1C2C=C(CCCO)C(C3C(=O)N(C(N)=O)C(=O)C32)C1c1cccs1 (configuration not stated) | 0.0931 (inactive) | -0.301 | -0.29 | -8.5 (active) | -0.443 (inactive) | 0.133 (inactive) |
| COc1ccc([Si](C)(C)[C@@H]2[C@@H](CCO)O[C@]3(C(=O)N(Cc4cccc(N5C(=O)c6ccccc6Oc6ccccc65)c4)c4ccccc43)[C@H]2C)cc1 | 0.872 (inactive) | 0.41 | -2.47 | -1.49 (inactive) | -0.665 (inactive) | -0.278 (inactive) |
| O=c1cccc(-c2ccc(C(F)(F)F)cc2)o1 | 0.338 (inactive) | -0.256 | 1.39 | -1.7 (inactive) | 0.264 (inactive) | 0.197 (inactive) |
| NCCCCCNC(=O)[C@@H]1C[C@@H]2C(=O)N[C@@H](CCCCN)C(=O)N2[C@@H]1c1cccc(OCCO)c1 | 0.824 (inactive) | 0.793 | -0.119 | -0.453 (inactive) | 0.0424 (inactive) | -0.0136 (inactive) |

From PubChem BioAssay
